KB-3-1 tox: qHTS assay for MDR1-selective chemotherapeutics: Primary screen using the parental adenocarcinoma cell KB-3-1; KB-3-1 viability, CellTiter-Glo ATP luminescence, 72 h; Potency, µM (series often up to 46.1 µM), usual class: cytotoxic; actives 1.4% (n = 400,000); AID 1347075, 2019; note: potency is the fitted concentration of half-maximal effect; nearly all actives have a fitted effect of over 60% in size
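Multi-concentration cytotoxicity screen in KB-3-1 cells grown in DMEM lacking phenol red with 10% FBS. After 72 h at 37 °C with compound, ATP-dependent luminescence was recorded.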
IL-1B inflam inh: qHTS for Inhibitors of Inflammasome Signaling: IL-1-beta AlphaLISA Primary Screen; THP-1 LPS/ATP IL-1B secretion, AlphaLISA, 16 h; active compounds read low; activity change, % at 57.5 µM; actives 4.7% (n = 360,000); AID 743279, 2014; in the data active = activity change below about -50%; inconclusive = mostly about -30% to -49%
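THP-1 cells pretreated 1 hr with compounds (up to 57.5 uM final), then stimulated with LPS (250 ng/mL final) plus ATP (1.25 mM final); secreted IL-1B measured by AlphaLISA after 16 hr, decreased signal indicating inhibition.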
KB-V1 MDR tox: qHTS assay for MDR1-selective chemotherapeutics: Primary screen using the drug-selected MDR subline cells KB-V1 | KB-V1 MDR cells viability, CellTiter-Glo, 72 h | Potency, µM (highest dose often 46.1 µM), most hits filed as cytotoxic | actives 3.4% (n = 400,000) | AID 1347076, 2019; note: potency is the fitted concentration of half-maximal effect; nearly all actives have a fitted effect of over 60% in size
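KB-V1, DMEM (no phenol red) + 10% FBS; cpd pin-transferred, titration series; 72 h, 37 degrees C; CellTiter-Glo, luminescence. Data normalized, curve-fit.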
HT1080NT lethal: qHTS for induction of synthetic lethality in tumor cells producing 2HG: qHTS for the HT-1080-NT fibrosarcoma cell line; Potency, µM (series often up to 46.1 µM), inactives show at the highest dose activity, negative = less viability, most hits filed as cytotoxic; actives 1.6% (n = 360,000); HT-1080-NT fibrosarcoma viability, CellTiter-Glo ATP luminescence, 48 h; AID 686970, 2013;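 note: NT is the 2HG producing partner of a matched IDH1 knockdown line; potency is the fitted concentration of half-maximal effect; 0% = DMSO-treated cells and -100% = media-only wells without cells; nearly all actives have a fitted effect of over 55% in size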
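A 48-hour cytotoxicity screen used HT-1080-NT cells plated 2 hours before compound delivery. ATP-based CellTiter-Glo luminescence measured viability, normalized to DMSO and no-cell controls.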
HT1080 IDH1KD tx: qHTS for induction of synthetic lethality in tumor cells producing 2HG: qHTS for the HT-1080-IDH1KD cell line. HT-1080 IDH1 knockdown viability, ATP luminescence, 48 h. Potency, µM (highest dose often 46.1 µM), for the others: at the top dose activity, negative = toxicity, actives largely listed as cytotoxic. actives 2% (n = 360,000);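 note: potency is the fitted concentration of half-maximal effect; 0% = DMSO wells and -100% = cell-free medium wells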
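After a 2 h attachment period, IDH1KD HT-1080 cells took pin-transferred compound for 48 h at 37 °C; ATP-based luminescence after 10 min room-temperature reagent incubation reported viability.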
* hit, by the source's call; [ ] = dose if it differs, or a comment. Hits are enriched below; roughly 8.8% of the tested compounds scored in any of these assays. Unless noted, calls come from the whole dose curve; as a rule, active = well fitted curve in the direction sought with a large enough effect; inconclusive = small, poorly fitted or top-dose-only effect, or another doubt; inactive = no such curve, though single readings can be large; an effect the other way counts as inactive or inconclusive. Unless noted, % is set by controls: 0 for no effect and ±100 for the full control effect.

CCOCCC(=O)Nc1ccc2c(c1)c(=O)n(C)n2CC=C(C)C was read as KB-3-1 tox 3.66µM*, IL-1B inflam inh -13.3, KB-V1 MDR tox inactive, HT1080NT lethal inconclusive and HT1080 IDH1KD tx inconclusive.
`CS(=O)(=O)c1ccc(C(=O)Nc2ccc(N3CCCC3)cc2)c(Cl)c1` gave KB-3-1 tox inactive, IL-1B inflam inh -1.0, KB-V1 MDR tox inactive, HT1080NT lethal -0.3% and HT1080 IDH1KD tx 0.3%.
`Cc1ccc(-n2[nH]c(C)c(C=Nc3ccc4[nH]c(=O)[nH]c4c3)c2=O)cc1` gave KB-3-1 tox 20.6µM*, IL-1B inflam inh -27.8, KB-V1 MDR tox inconclusive, HT1080NT lethal inconclusive and HT1080 IDH1KD tx inconclusive.
Screening CCOc1ccc(NC(=O)C[n+]2ccc(N(C)C)cc2)cc1 returned KB-3-1 tox 10.3µM*, IL-1B inflam inh 11.9, KB-V1 MDR tox inactive, HT1080NT lethal 3.9% and HT1080 IDH1KD tx inconclusive.
CCCOP(=O)(OCCC)c1c([N+](=O)[O-])cc(C(F)(F)F)cc1[N+](=O)[O-] was read as KB-3-1 tox inconclusive, IL-1B inflam inh -73.4*, KB-V1 MDR tox inconclusive, HT1080NT lethal inconclusive and HT1080 IDH1KD tx inconclusive.
Screening CC1Nc2ccc(C(=O)NC3CCCCC3)cc2NC1=O (configuration not stated) returned KB-3-1 tox inactive, IL-1B inflam inh 64.3, KB-V1 MDR tox inactive, HT1080NT lethal -0.6% and HT1080 IDH1KD tx 17.7%.
Nc1c(C(=O)NCCN2CCOCC2)c2nc3ccccc3nc2n1-c1ccc2c(c1)OCO2 was read as KB-3-1 tox inactive, IL-1B inflam inh -59.0*, KB-V1 MDR tox inactive, HT1080NT lethal inconclusive and HT1080 IDH1KD tx -23.4%.
`COc1ccc(CNS(=O)(=O)c2ccc(F)c(C(=O)Nc3c(C)cc(C)cc3C)c2)cc1` gave KB-3-1 tox inactive and KB-V1 MDR tox inactive.
For CCOC(=O)c1cnc(-n2nc(C)cc2C)nc1Nc1ccc(OC)cc1 the results were KB-3-1 tox inactive, IL-1B inflam inh -13.1, KB-V1 MDR tox inactive, HT1080NT lethal -0.1% and HT1080 IDH1KD tx -2.1%.
COc1ccc(CCNS(=O)(=O)c2cccc(C)c2)cc1OC was read as KB-3-1 tox inactive, IL-1B inflam inh -2.4, KB-V1 MDR tox inconclusive, HT1080NT lethal -4.9%[9.24 µM] and HT1080 IDH1KD tx -9.4%.
Screening CCn1cc(C(=O)NCc2ccc(F)cc2)c(=O)c2cc(S(=O)(=O)N(C)C)ccc21 returned KB-3-1 tox inactive and KB-V1 MDR tox inactive.
For N=c1n(Cc2ccccc2)c2ccccc2n1CC(O)COc1ccc(Cl)cc1Cl (configuration not stated) the results were KB-3-1 tox inconclusive, IL-1B inflam inh -103.1*, KB-V1 MDR tox inconclusive, HT1080NT lethal 29.1µM* and HT1080 IDH1KD tx 11.6µM*.
Screening CC(=O)C[C@H]1SC[C@@H](C(C)C)N1S(=O)(=O)c1ccc(C)cc1 returned KB-3-1 tox inactive, IL-1B inflam inh 8.1, KB-V1 MDR tox inconclusive, HT1080NT lethal -1.9% and HT1080 IDH1KD tx 7.7%.
`CC1(C(=O)NCc2ccc(F)c(F)c2)Cc2c(-c3cccc(C(N)=O)c3)ccnc2O1` (configuration not stated) gave KB-3-1 tox inconclusive, IL-1B inflam inh 24.7, KB-V1 MDR tox inactive, HT1080NT lethal 25.9µM* and HT1080 IDH1KD tx 10.3µM*.
Screening CCn1c(=O)n(CC)c2cc(S(=O)(=O)N3CCc4ccccc43)ccc21 returned KB-3-1 tox inconclusive, IL-1B inflam inh -8.9, KB-V1 MDR tox 2.31µM*, HT1080NT lethal 10µM* and HT1080 IDH1KD tx inconclusive.

High-throughput results: PubChem, National Center for Advancing Translational Sciences (NCATS)
